Experimental findings from article PMC4336329 (PLoS ONE, 2015) are described below.

Molecules are shown by their SMILES. The campaign covered roughly 310,000 compounds. About 14,000 (4.5%) showed an effect of 50% or more. The effect is printed as a negative number. The sample holds strong results, similar compounds and a random draw of the others, so the mix is not that of the screen.
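Note: peak tail current of the secondary pulse compared with the same well before compound.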

human ether-à-go-go-related gene (hERG) potassium channel, sequence (Q12809 whole entry, looked up): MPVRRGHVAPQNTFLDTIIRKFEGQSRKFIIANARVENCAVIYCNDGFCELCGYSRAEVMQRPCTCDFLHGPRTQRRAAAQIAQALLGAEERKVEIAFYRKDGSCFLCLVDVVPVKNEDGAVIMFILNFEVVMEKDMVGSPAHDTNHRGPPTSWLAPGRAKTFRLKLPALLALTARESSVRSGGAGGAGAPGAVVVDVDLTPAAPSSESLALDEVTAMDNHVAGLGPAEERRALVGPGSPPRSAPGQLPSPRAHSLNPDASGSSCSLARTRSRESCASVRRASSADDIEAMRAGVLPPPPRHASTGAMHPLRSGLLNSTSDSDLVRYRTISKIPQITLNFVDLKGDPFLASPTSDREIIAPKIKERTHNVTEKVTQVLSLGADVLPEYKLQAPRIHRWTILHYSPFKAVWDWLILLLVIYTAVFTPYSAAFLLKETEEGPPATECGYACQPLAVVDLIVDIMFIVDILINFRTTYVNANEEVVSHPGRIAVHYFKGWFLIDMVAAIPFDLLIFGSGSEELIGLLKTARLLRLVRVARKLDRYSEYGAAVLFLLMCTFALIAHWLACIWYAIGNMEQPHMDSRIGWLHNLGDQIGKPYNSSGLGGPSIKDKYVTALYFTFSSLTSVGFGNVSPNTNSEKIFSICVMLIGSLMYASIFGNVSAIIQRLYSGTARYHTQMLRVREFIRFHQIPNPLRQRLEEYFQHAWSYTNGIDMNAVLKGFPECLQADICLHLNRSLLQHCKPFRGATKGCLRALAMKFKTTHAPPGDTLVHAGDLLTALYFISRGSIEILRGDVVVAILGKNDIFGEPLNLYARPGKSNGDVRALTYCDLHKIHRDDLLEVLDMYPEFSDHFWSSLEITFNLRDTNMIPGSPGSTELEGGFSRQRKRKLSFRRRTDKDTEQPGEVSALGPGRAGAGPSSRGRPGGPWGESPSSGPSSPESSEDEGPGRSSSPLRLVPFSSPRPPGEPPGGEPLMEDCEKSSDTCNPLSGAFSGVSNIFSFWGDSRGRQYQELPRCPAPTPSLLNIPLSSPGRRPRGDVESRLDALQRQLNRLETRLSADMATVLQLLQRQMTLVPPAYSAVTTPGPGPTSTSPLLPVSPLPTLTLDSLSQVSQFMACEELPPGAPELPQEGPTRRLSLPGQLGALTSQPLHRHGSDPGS

This experiment has as its target human ether-à-go-go-related gene (hERG) potassium channel (human, UniProt Q12809). The experiment is described as follows: primary screen, population patch clamp on CHO cells stably expressing hERG; higher = less effect of the substance.
For the molecule `CCn1c(SCC(=O)N/N=C(\C)c2ccncc2)nnc1-c1ccc(C)cc1`, the “hERG current change (%, negative = inhibition) at 10uM” value is reported as -20.6%.
The value for `Cc1ccc(NC(=O)C(C)OC(=O)Cn2cnc3ccccc3c2=O)cc1` (stereo not shown) was -12.4%; that for `CCc1ccc(NC(=O)Nc2ccncc2)cc1` was -20.9%.
Regarding `C=CCOc1ccccc1CNCCNC(=O)c1nonc1N.Cl`, the “hERG current change (%, negative = inhibition) at 10uM” value is listed as -22.8%.
`Cc1cc(-c2nnc(SCC(=O)Nc3ccccc3F)n2N)n[nH]1`: the “hERG current change (%, negative = inhibition) at 10uM” value is given as 13.8%.
In the case of `Cc1ccc(CNC(=O)C2CCCC2)cc1`, the “hERG current change (%, negative = inhibition) at 10uM” value was found to be 8.93%.
Then `O=C(Nc1ccc(NC(=O)C2CC2)nc1)c1cccs1`, with 14%.
Then `OCCCc1nc2n(n1)C(c1ccccc1Cl)C=C(c1cccs1)N2` (stereo not shown), with -5.71%; and `COc1ccc(C[C@H]2CN3C(=NC[C@@H]3C(C)C)N2C[C@H](C)NC(=O)c2ccc(C)c(Br)c2)cc1`, with -74.5%; and `O=C(CN1CCN(c2ccccc2F)CC1)NCc1ccccc1`, with -0.288%.
As to `C=C1c2ccccc2NC(=S)N1Cc1ccc2c(c1)OCO2`, the “hERG current change (%, negative = inhibition) at 10uM” value is on record as 27.5%.
Then `Cc1ccc(C(=O)NCCNC(=O)c2ccccc2)cc1`, with 8.24%; and `C=CCn1c(COc2ccc(Cl)cc2)nnc1SCC(=O)Nc1ccc(S(N)(=O)=O)cc1`, with -9.02%.
The value for `CCCc1ccc(-c2cc(C(=O)NC3=NCCS3)c3ccccc3n2)cc1` was -2.06%; that for `COc1ccccc1N1CCN(C(=O)Nc2cccc(Cl)c2)CC1` was -28.2%; that for `COc1ccc(CN2CCN(Cc3ccccc3OC)CC2)cc1.O=C(O)C(=O)O` was 2.68%.
As to `N=c1n(Cc2ccccc2)c2ccccc2n1Cc1ccccc1`, the “hERG current change (%, negative = inhibition) at 10uM” value was -62.1%.
In the case of `C(=N\Nc1nc(-c2ccccc2)cs1)/c1cccnc1`, the “hERG current change (%, negative = inhibition) at 10uM” value is -59.5%.
Then `COc1ccc(OCC(=O)NNC(=S)NC(=O)c2ccc([N+](=O)[O-])cc2)cc1`, with 15.6%.
Then `NC(=O)c1cc(-c2csc(-c3cccnc3)n2)ccc1O`, with 5.27%.
Then `Cc1ccc2nc(C3CCN(C(=O)NCc4ccccc4)CC3)[nH]c2c1`, with -30%; and `Cc1cc(C)cc(OCC(=O)N2N=C(C(F)(F)F)CC2(O)C(C)(C)C)c1` (stereo not shown), with 3.64%; and `O=C(C1CC(=O)N(c2ccc(F)cc2)C1)N1CCN(c2ccc(F)cc2)CC1` (stereo not shown), with -73.1%.
On to `CN1CCN(c2ccccc2NC(=O)c2cccs2)CC1`, for which the “hERG current change (%, negative = inhibition) at 10uM” value was -47.5%.
The value for `O=C(C1CCN(S(=O)(=O)c2cccc3cccnc23)CC1)N1CCn2c1nc1ccccc12` was -9.66%.
For the molecule `O=C(NCc1ccccc1Cl)C(=O)NCC1OCCN1S(=O)(=O)c1cccs1` (stereo not shown), the “hERG current change (%, negative = inhibition) at 10uM” value is recorded as -15%.
The value for `COc1cccc(CC2(CO)CCCN(Cc3c(C)cc(C)cc3-n3cccn3)C2)c1` (stereo not shown) was -84.4%; that for `CC1CCCC(NC(=O)CCC(=O)NCc2ccccc2)C1C` (stereo not shown) was 11.5%; that for `CCN(CC(=O)NCc1ccc(F)cc1)C(=O)Cc1c(F)cccc1Cl` was -37.6%.
Then `O=[N+]([O-])c1ccc(Cl)cc1CNc1ccc(F)c(F)c1`, with 0.95%; and `CC(C)CN1CCC(=O)N([C@H](CSc2ccc(Br)cc2)c2ccccc2)CC1`, with -63.9%; and `C=CCc1cc(Cl)ccc1OCCCNC(C)C.O=C(O)C(=O)O`, with -40.1%.
Then `CC1CN(CCOc2ccc(Cl)c(Cl)c2)CC(C)O1.O=C(O)C(=O)O` (stereo not shown), with -5.18%; and `Cc1ccccc1NC(=O)CSc1nc(N)c(C#N)c(-c2cccs2)c1C#N`, with 6%; and `CCN(CC(=O)NCc1ccc(F)cc1)C(=O)c1ccc(C(=O)c2ccccc2)cc1`, with -42.3%.
Consider `COc1cc(/C=C/c2nc(N)nc(-c3ccccc3O)n2)cc(OC)c1OC`, for which the “hERG current change (%, negative = inhibition) at 10uM” value turned out to be -3.86%.
The value for `CC(=O)Nc1ccc(NC(=O)C(C)OC(=O)CCCc2c[nH]c3ccccc23)cc1` (stereo not shown) was 7.68%; that for `COc1cc(CNCCc2ccc(S(N)(=O)=O)cc2)ccc1OCc1ccc(Cl)cc1.Cl` was -31.8%; that for `CC1CN(c2nc3c(c(=O)n(Cc4ccc(Cl)cc4)c(=O)n3C)n2C)CC(C)O1` (stereo not shown) was -31.2%.
The value for `O=C(NP(=O)(N1CCOCC1)N1CCOCC1)C1=C(N2CCOCC2)/C(=C\c2ccccc2)CC1` was 18.1%; that for `COc1ccccc1COCC(O)CNCCc1ccc(C(F)(F)F)cc1.O=C(O)C(=O)O` (stereo not shown) was -56.5%; that for `O=C(O)CNC(=O)/C(=C\c1cccc([N+](=O)[O-])c1)NC(=O)c1ccco1` was 15.7%.
Then `CCOC(=O)c1cnc2ccc(OC)cc2c1NCCc1ccc(OC)c(OC)c1`, with -76.6%; and `CCn1cc(CN2CCC(n3nccc3NC(=O)CCCc3ccccc3)CC2)cn1`, with -27.3%.
Take `CCc1cc(C(c2ccccn2)N2CCN(C)CC2)c(NC(=O)c2ccccc2)s1` (stereo not shown): the “hERG current change (%, negative = inhibition) at 10uM” value is recorded as -59.1%.
Consider `CC(C(=O)Nc1ccccc1-c1ccccc1)N1CCOCC1` (stereo not shown), for which the “hERG current change (%, negative = inhibition) at 10uM” value is -2%.
Then `COc1ccc(C(=O)NC(=S)NCc2cccnc2)cc1[N+](=O)[O-]`, with -12.3%.
Then `COCCNC(=O)CN(c1cccc(OC)c1)S(=O)(=O)c1ccc(C)cc1`, with -12.2%; and `CCNC(=O)C(=O)N1CCC2(CC1)OCCN2S(=O)(=O)c1ccc(C)cc1`, with 2.81%; and `CC(=O)c1c(C)oc2ccc(NS(=O)(=O)c3ccc(F)cc3C)cc12`, with -13.8%.
The value for `CCCn1c(SCC(=O)Nc2sc(C)c(C)c2C#N)nnc1C(C)C` was -9.76%.
Consider `Cc1ccc(S(=O)(=O)N2CCOCC2)cc1NC(=O)COC(=O)Cc1cccs1`, for which the “hERG current change (%, negative = inhibition) at 10uM” value is -62.8%.
Then `CCn1c(SCC(=O)N2CCCCC2)nc2c1c(=O)n(C)c(=O)n2C`, with 14.3%; and `CN(CCNC(=O)c1cn(C)c2ccc(S(=O)(=O)N(C)C)cc2c1=O)CCc1ccccc1`, with -27.1%; and `CCN(CC)CC(=O)N1CCCC(N2CCN(c3cccc(C(F)(F)F)c3)CC2)C1` (stereo not shown), with -10.5%.
Regarding `CC(=O)N1CCN(c2ccccc2NC(=O)c2ccco2)CC1`, the “hERG current change (%, negative = inhibition) at 10uM” value was -38.9%.
With `O=C1NCCc2c1[nH]c1ccccc21`, the “hERG current change (%, negative = inhibition) at 10uM” value is reported as -77%.
On to `CCC(=O)N/C(N)=N/c1nc2ccccc2o1`, for which the “hERG current change (%, negative = inhibition) at 10uM” value is -10.3%.
The value for `O=C(NCc1ccco1)C12CN(Cc3ccccc3)CC1C(c1ccc([N+](=O)[O-])cc1)=NO2` (stereo not shown) was -70.8%; that for `COc1cccc(C(=O)C2CN(c3ccccc3)CC2c2ccc(Cl)cc2)c1` (stereo not shown) was 5.04%.
Then `CC/C(=N/N=C(\CC)c1ccccc1)c1ccccc1`, with 5.16%; and `COC(=O)c1ccccc1S(=O)(=O)N1CCC(C(=O)N2CCC2)CC1`, with 3.96%; and `CCOc1ccc(N2C(=O)CC(N3CCN(c4ccc([N+](=O)[O-])cc4)CC3)C2=O)cc1` (stereo not shown), with -28.3%.
Then `Cc1ccc(NC(=O)c2cnccn2)cc1`, with 15.8%; and `O=c1cc(CN2CCN(C/C=C/c3ccccc3)CC2)c2cc(O)ccc2o1`, with -77.5%.
Turning to `CCN(CC)C(=O)CSc1nnc(-c2cccs2)n1Cc1ccco1`, the “hERG current change (%, negative = inhibition) at 10uM” value was -11%.
Then `CCOC(=O)C1CCCN(C(=O)CSc2ccc(NC(C)=O)cc2)C1` (stereo not shown), with 14.9%.
The value for `COc1ccccc1CNC(=O)c1c(O)c2cc(OC)c(OC)cc2[nH]c1=O` was 6.86%; that for `CC(C)C[C@H]1CN=C(Nc2ccccc2)N1CCCC1CCCC1` was -65.9%; that for `COC(=O)CCNCCSc1nnc(-c2ccco2)n1Cc1ccccc1.O=C(O)C(=O)O` was -64.5%.
The value for `Cc1nc2ccccc2n1Cc1ccccc1` was 15.8%; that for `CN(CCC1CCOCC1)C(=O)C1CCC(=O)N(CCc2ccccc2)C1` (stereo not shown) was -15.1%; that for `O=C(c1ccc2c(c1)OCCCO2)N1CCCCC1` was 11.7%.
As for `COc1ccc(C(CNC(=O)Nc2ccccc2)N2CCN(C)CC2)cc1` (stereo not shown), the “hERG current change (%, negative = inhibition) at 10uM” value is -12.8%.
`Cc1ccc(OCCCCN2CCc3ccccc3C2)c(C)c1.Cl`: the “hERG current change (%, negative = inhibition) at 10uM” value was -34.1%.
Then `O=C(Nc1cc(S(=O)(=O)N2CCOCC2)ccc1N1CCOCC1)C1CCCO1` (stereo not shown), with -3.99%; and `O=S(=O)(c1ccc2c(c1)CCN2)N1CCOCC1`, with -2.2%.
The value for `Cl.O=S(=O)(c1cccs1)N1CCN(C/C=C/c2ccccc2)CC1` was -49.3%; that for `CN1CCCCC1CCN1c2ccccc2Sc2ccc(S(C)=O)cc21.O=S(=O)(O)c1ccccc1` (stereo not shown) was -56%.
With `COCCNCCCCOc1ccccc1-c1ccccc1.O=C(O)C(=O)O`, the “hERG current change (%, negative = inhibition) at 10uM” value is -27.5%.
The value for `O=C(O)c1ccc(NS(=O)(=O)c2ccc(NC(=O)c3ccccc3Cl)cc2)cc1` was 19%; that for `C#C[C@]1(O)CC[C@H]2[C@@H]3CCC4=Cc5oncc5C[C@]4(C)[C@H]3CC[C@@]21C` was -15.3%.
As to `Cc1ccccc1C(N)c1ccncc1.Cl` (stereo not shown), the “hERG current change (%, negative = inhibition) at 10uM” value is recorded as 2.52%.
Then `Clc1cccc(Cc2ccc(Cl)nn2)c1`, with -3.46%.
For the molecule `Cc1ccc(CNC(=O)c2ccc(Br)o2)cc1`, the “hERG current change (%, negative = inhibition) at 10uM” value is -18%.
Then `COc1ccc(C(C)=O)cc1COC(=O)c1ccc(N)c([N+](=O)[O-])c1`, with 35.1%.
Then `Cc1cccn2c(=O)c3cc(C(=O)NC4CCCCC4)c(=N)n(CCN4CCOCC4)c3nc12`, with -87%.
The value for `O=C(CCCn1c(=S)[nH]c2ccsc2c1=O)Nc1ccc2c(c1)OCO2` was 17.2%.
In the case of `O=C(NCc1ccncc1)C1CCCN(S(=O)(=O)c2ccc(Br)cc2)C1` (stereo not shown), the “hERG current change (%, negative = inhibition) at 10uM” value is -77.5%.
The value for `CC(Nc1nc(N2CCN(S(C)(=O)=O)CC2)nc2ccccc12)c1ccccc1` (stereo not shown) was -60.9%; that for `O=S(=O)(c1ccc(S(=O)(=O)N2CCN(C/C=C/c3ccccc3)CC2)cc1)N1CCCC1` was 11.6%.
